Rows were chosen to be rich in hits. Some 6.9% of all compounds tested hit in one or more screens of this group.
MPTP block = permeability transition pore inhibition | 1.4% of 360,000 active | inhibition, % at 10 µM | AID 602449 | isolated mouse mitochondria, Ca2+ swelling absorbance, 30 min;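 active means inhibition of 50% or more, scaled per plate between neutral and stimulator controls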;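 further: 0% = DMSO wells given calcium and 100% = 1 mM EGTA wells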
Beta cell apopt = blocks beta cell apoptosis; 0.8% of 300,000 active; protection from apoptosis, % (test concentration not listed); INS-1E cytokine-induced death, ATP luminescence, 48 h; percent of positive-control rescue, neutral wells zero;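 active means Every replicate reaches about 75%, or at least half do and their mean reaches it too, limit read from the data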;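 further: 0% = cytokine-treated negative control wells and 100% = positive control rescue; higher means more ATP so stronger rescue from cytokine killing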
CSC inhib = blocks cancer stem cells; cancer stem cell-like cells viability, luminescence; inhibition, % at 7.5 µM; 1.1% of 300,000 active; AID 2717; in the data active means inhibition above about 75%; tested in HMLE shEcad cells
Mdm2 MdmX PPI = human Mdm2/MdmX binding inhibition | 3% of 330,000 active | inhibition, % at 8 µM | SaOS-2 split-luciferase Mdm2/MdmX complementation, luminescence | O15151+Q00987;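 active means inhibition of at least 50% at 8 µM in the primary screen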
Target sequence (O15151 whole entry, looked up): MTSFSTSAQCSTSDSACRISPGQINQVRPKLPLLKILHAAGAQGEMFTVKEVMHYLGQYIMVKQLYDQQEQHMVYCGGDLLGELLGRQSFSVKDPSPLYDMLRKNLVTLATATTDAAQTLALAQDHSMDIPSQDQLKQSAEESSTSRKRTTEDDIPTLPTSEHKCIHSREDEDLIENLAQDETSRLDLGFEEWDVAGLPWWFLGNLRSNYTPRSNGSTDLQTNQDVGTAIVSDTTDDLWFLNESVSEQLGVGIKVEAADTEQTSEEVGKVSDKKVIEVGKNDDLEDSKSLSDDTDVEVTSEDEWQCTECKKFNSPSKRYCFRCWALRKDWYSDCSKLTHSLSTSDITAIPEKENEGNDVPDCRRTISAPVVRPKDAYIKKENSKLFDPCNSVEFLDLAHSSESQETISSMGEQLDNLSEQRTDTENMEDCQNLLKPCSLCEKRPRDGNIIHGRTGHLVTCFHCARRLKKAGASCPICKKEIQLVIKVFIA
Target sequence (Q00987 whole entry, looked up): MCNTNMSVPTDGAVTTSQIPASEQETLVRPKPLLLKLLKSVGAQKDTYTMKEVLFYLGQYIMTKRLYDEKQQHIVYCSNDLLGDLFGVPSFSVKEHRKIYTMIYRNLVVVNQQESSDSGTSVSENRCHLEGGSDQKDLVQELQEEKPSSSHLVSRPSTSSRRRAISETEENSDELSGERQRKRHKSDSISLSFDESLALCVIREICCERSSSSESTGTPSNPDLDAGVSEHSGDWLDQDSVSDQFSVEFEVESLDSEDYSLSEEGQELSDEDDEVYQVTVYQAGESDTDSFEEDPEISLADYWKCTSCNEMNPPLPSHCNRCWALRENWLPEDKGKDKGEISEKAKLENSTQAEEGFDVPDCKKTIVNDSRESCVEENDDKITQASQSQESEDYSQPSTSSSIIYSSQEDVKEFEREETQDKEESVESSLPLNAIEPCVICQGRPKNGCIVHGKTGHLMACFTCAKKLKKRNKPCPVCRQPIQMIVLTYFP
SKKanGAS inh = inhibitors of SKKanGAS S. pyogenes growth in kanamycin (SK-promoter or general growth effect). BacTiter-Glo, 6 h. inhibition, % at 7.5 µM. 1.3% of 300,000 active. AID 1662;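 active means mean replicate score, as percent of positive control median, at least 50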;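 further: strain carries kanamycin resistance gene driven by streptokinase promoter and grows in 40 µg/ml kanamycin; loss of luminescence reflects streptokinase promoter inhibition or plain growth inhibition; 0% = median of DMSO wells and 100% = positive control at its reference dose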
GRIN3A LBD mod = modulators (binders) of human NR3A ligand-binding domain. Tm shift relative to glycine control, % at 25 µM. NR3A LBD differential scanning fluorimetry, Tm shift; 0% = protein alone, 100% = glycine-bound protein. 2.5% of 340,000 active;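 active means melting temperature shift of at least 10% of the positive control shift, at one fixed dose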
Mdm2 MdmX conf = human Mdm2/MdmX binding inhibition, confirmed | 55% of 10,000 active | shares compounds with Mdm2 MdmX PPI | luminescent assay | inhibition, % at 8 µM | AID 489028; in the data active means inhibition above about 40%
FLuc counter = counter-screen for Mdm2/MdmX inhibitors: full-length luciferase. inhibition, % at 8 µM. 77% of 6,200 active. SaOS-2 full-length luciferase counterscreen, luminescence. shares compounds with Mdm2 MdmX PPI;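 active means mean inhibition at 8 µM reaching about 37%, which flags the compound as non-specific, limit read from the data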;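 further: p53-null SaOS-2 cells with luciferase driven by a doxycycline-inducible promoter; compound on cells about two nights before reading with doxycycline added after day one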
Starred values were filed as active, the others as inactive; x = no result shown.

SMILES | MPTP block | Beta cell apopt | CSC inhib | Mdm2 MdmX PPI | SKKanGAS inh | GRIN3A LBD mod | Mdm2 MdmX conf | others
O=C(Oc1c(-c2ccccc2)c(=O)n2c3c(cccc13)CC2)c1ccc(Cl)cc1 | 4 | 0 | 16 | 46 | 17 | -5 | x
Nc1ccc(-c2cnc(-c3ccc(N)cc3)nc2)cc1 | 1 | 4 | 31 | -55 | 3 | -27 | x
COC(=O)c1c(NC(=S)NN2CCN(C)CC2)sc2c1CCC(C)C2 (stereo not given) | 28 | 3 | 104* | 91* | 31 | -26 | 36
O=C(Nc1nnc(SCc2ccc(F)cc2)s1)c1ccccn1 | -3 | x | x | 82* | 63* | -12 | 69* | FLuc counter=41*
CCOC(=O)c1c(C)[nH]c(C)c1S(=O)(=O)NCc1ccccc1OCC | -1 | -5 | -6 | 9 | -2 | 2 | x
COc1ccc(NC(=O)CSc2nc3ccccc3c3nc4ccccc4n23)cc1 | 16 | 4 | 33 | x | x | 5 | x
CC(C)c1nnc(NC(=O)c2nc(S(=O)(=O)Cc3ccccc3F)ncc2Cl)s1 | x | -27 | 102* | 97* | 5 | 3 | 46* | FLuc counter=5
CCOc1ccc(C(C)=O)cc1COc1cccnc1[N+](=O)[O-] | -1 | -6 | 41 | 58* | -4 | -3 | 57* | FLuc counter=45*
COc1ccc(NC(=O)c2ccccc2NC(=O)c2ccccc2)cc1 | 1 | 0 | -12 | 3 | -1 | -7 | x
Cc1ccc(S(=O)(=O)n2cnc3cc([N+](=O)[O-])ccc32)cc1C | -3 | -4 | 6 | 3 | -9 | 3 | x
OCCNc1c2ccccc2nc2ccccc12 | 0 | x | 12 | 61* | 11 | -1 | 56* | FLuc counter=37*
COc1ccc(Cn2c(-c3ccccc3C)nc3c(c(=O)c4ccccc4n3C)c2=O)cc1 | 3 | 5 | -16 | 10 | 7 | -1 | x
CS(=O)(=O)ON=C1CCN(S(=O)(=O)c2ccccc2)CC1 | 0 | -5 | -3 | 7 | 0 | 1 | x
O=C(NCc1ccccn1)c1ccc(OC2CCN(Cc3ccc(CO)o3)CC2)cc1 | 0 | -1 | 4 | 15 | 11 | 1 | x
Oc1ccc(CN2CCCc3ccccc32)c2cccnc12 | -2 | 103* | 1 | 79* | 31 | 0 | 76* | FLuc counter=43*
CC(C)c1nc(SCC(=O)NC2CCCC2)c2ccccc2n1 | -1 | 0 | 1 | 13 | 18 | 2 | x
O=C(c1cnc(Cc2c[nH]c3ccccc23)c(I)c1)N1CCN(Cc2ccccc2)CC1 | -1 | x | x | x | x | x | x
CCOc1ccc(NC(=O)c2ccc(NC(=O)Cc3n[nH]c(=O)c4ccccc34)cc2)cc1 | 2 | 7 | -13 | 45 | -3 | -33 | x
Cc1ccc(Nc2nc(NCCO)c3ccccc3n2)cc1C | 17 | x | x | 55* | 5 | 2 | 25
COc1cccc(-c2cnc3c(NC(C)=O)cc(-c4ccc(C(=O)N5CCOCC5)cc4)cn23)c1 | 0 | x | x | x | x | x | x
C=CCN=c1scc(-c2ccc(F)cc2)n1/N=C/c1ccccn1 | 10 | 20 | 33 | -6 | -2 | -1 | x
COc1ccc(OC)c(-c2nnc3n2N=C(c2ccc(OC)c(OC4CCOC4)c2)CS3)c1 (stereo not given) | -1 | 19 | 44 | 68* | x | 0 | 63* | FLuc counter=93*
O=C(Cc1cccs1)N[C@@H]1c2ccccc2CC[C@H]1OCc1ccccc1 | 0 | x | x | 2 | x | 1 | x
CC(C)c1ccc(NC(=O)COC(=O)C2CC3C=CC2C3)cc1 (stereo not given) | 0 | -5 | -18 | 6 | x | -3 | x
O=C1CC(c2cccc(Cl)c2)c2cc3c(cc2N1)CCC3 (stereo not given) | 2 | x | x | 54* | -6 | -47 | 58* | FLuc counter=64*
SMILES | MPTP block | Beta cell apopt | CSC inhib | Mdm2 MdmX PPI | SKKanGAS inh | GRIN3A LBD mod | Mdm2 MdmX conf | others
COC(C[C@@H]1O[C@@H]1[C@H](O)[C@@H](C)OCc1ccccc1)OC | 1 | -1 | 9 | -21 | 9 | -1 | x
CC(=O)Oc1c(-c2ccc(Br)o2)oc2ccccc2c1=O | 3 | 2 | 21 | 93* | 86* | -2 | 41* | FLuc counter=30
CC(C)c1ccc(/C=C/C(=O)Nc2nc3ccc([N+](=O)[O-])cc3s2)cc1 | 37 | 16 | 36 | 56* | 11 | 8 | 16
O=C1CN(C(=O)c2ccc(Cl)c(S(=O)(=O)N3CCc4ccccc43)c2)c2ccccc2N1 | 4 | 11 | 36 | 86* | 10 | -1 | 78* | FLuc counter=64*
CC(C)(C)C(=O)/C(=C\c1ccc([N+](=O)[O-])cc1)n1cncn1 | x | 112* | 119* | 99* | -7 | x | 100* | FLuc counter=2
CCOc1ccc(C(=O)Nc2ccc(NC(=O)c3cccs3)cc2)cc1[N+](=O)[O-] | 3 | -1 | -5 | 54* | -7 | 28* | 9
COc1ccc(NC(=O)c2cc(CC(C)C)nc3ccccc23)cc1 | 1 | -4 | -2 | 91* | -4 | 0 | 90* | FLuc counter=52*
Cn1cc(C(=O)N/N=C/c2ccc(Br)c([N+](=O)[O-])c2)c2ccccc21 | 19 | 2 | 6 | 51* | 4 | 7 | 19
CC(C)C[C@@]12C(=O)N(c3cccc(Cl)c3)C(=O)N1[C@H](c1ccc(Br)cc1)[C@@H]1C(=O)N(C(C)(C)C)C(=O)[C@@H]12 | 1 | 11 | -1 | 50* | x | 2 | 46* | FLuc counter=69*
CC1(C)CCN2CCC(C)(C)c3c(O)ccc1c32 | 1 | 111* | 131* | 92* | 24 | -3 | 83* | FLuc counter=40*
COc1cccc2c1C(CO)N1C(C#N)C3CC(C(=O)O)C(C1C2)N3C (stereo not given) | 0 | 2 | 21 | 100* | x | -5 | 100* | FLuc counter=52*
O=c1c2ccccc2nc2sc(Nc3cccc(Cl)c3)nn12 | 0 | 12 | -9 | 73* | x | -5 | -21
O=C(N/N=C/c1ccccc1O)C1CC(=O)N(c2ccc(Cl)cc2)C1 (stereo not given) | -1 | 84* | 1 | 76* | 23 | -13 | 59* | FLuc counter=37*
CCN(CC)CCCN(C(=O)c1ccc(OC)cc1)c1nc(-c2ccc(OC)cc2)cs1 | 2 | -1 | 18 | 50* | -3 | -1 | 40* | FLuc counter=58*
CCNC(=S)N=Nc1c(O)[nH]c2ccc([N+](=O)[O-])cc12 | 1 | 11 | 11 | 31 | -1 | 5 | x
CN(C)c1nc(F)c(F)c(S(=O)(=O)c2ccccc2)c1F | -1 | 6 | 3 | 18 | 11 | 0 | x
O=C(O)c1cc(N=Nc2c(O)ccc3ccccc23)cc(C(=O)O)c1 | 4 | x | x | x | x | 1 | x
Cc1ccc(NCC(=O)N=Nc2c(O)[nH]c3ccc([N+](=O)[O-])cc23)cc1 | x | 3 | -10 | 18 | -7 | -1 | x

Screens: PubChem BioAssay, several laboratories
